Screens as filed in PubChem BioAssay.
This is a sample that favours compounds with a hit; in the whole collection about 1.6% have one here.
MLLE-PAM2 inh: blocks PAM2 peptide binding to the PABP1 MLLE domain; P11940; GST-MLLE / FITC-PAM2 fluorescence polarization; inhibition, % at 20 µM; hit rate 0.36% among 360,000; in the data active means inhibition above about 35%, passing the limit was not always enough
Target sequence (P11940 whole entry, looked up, the tested form may be a part): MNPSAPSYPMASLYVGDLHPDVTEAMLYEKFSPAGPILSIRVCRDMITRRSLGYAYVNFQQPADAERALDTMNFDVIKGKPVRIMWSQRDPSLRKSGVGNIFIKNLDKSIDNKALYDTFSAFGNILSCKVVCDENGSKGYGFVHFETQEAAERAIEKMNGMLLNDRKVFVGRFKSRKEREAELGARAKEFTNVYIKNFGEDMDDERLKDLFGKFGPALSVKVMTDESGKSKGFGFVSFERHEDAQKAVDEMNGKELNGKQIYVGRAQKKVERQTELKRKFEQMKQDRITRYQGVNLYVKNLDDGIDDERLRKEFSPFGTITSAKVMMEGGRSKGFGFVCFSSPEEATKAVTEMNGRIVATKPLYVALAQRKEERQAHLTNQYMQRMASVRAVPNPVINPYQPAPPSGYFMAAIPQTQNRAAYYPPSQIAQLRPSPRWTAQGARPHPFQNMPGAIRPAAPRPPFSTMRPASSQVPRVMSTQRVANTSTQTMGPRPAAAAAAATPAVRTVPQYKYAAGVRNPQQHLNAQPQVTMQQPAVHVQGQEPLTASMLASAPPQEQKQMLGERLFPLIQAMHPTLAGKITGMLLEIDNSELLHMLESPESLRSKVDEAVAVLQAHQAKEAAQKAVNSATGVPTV
eIF4E 4G PPI: inhibitors of eIF4E and eIF4G interaction in translation initiation | P63073+Q04637 | TR-FRET eIF4E-eIF4GI(517-606) binding, 2 h | inhibition, % at 21.7 µM | hit rate 0.37% among 220,000 | AID 782;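 active means inhibition above about 30%, limit read from the data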
PERK inhibitor: blocks human PERK kinase. CHO PERK-DD fusion, SEAP luminescence translation reporter. Q9NZJ5. inhibition, % at 5.6 µM. AID 1416. hit rate 0.17% among 220,000;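 active means inhibition above the mean inhibition of all tested compounds plus 3 SD, set separately per screening campaign, cut at about 2.9% in these data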;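 further: PERK kinase domain activated by AP20187 dimerizer at 100 nM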
eIF4H inh: inhibitors of RNA binding by human eIF4H; AID 2012; eIF4H fluorescence polarization binding assay; inhibition, % at 35 µM; hit rate 0.94% among 290,000; Q15056;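 further: calls also rest on retests at 20 µM and on dose response follow-up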
PABP polyA inh: PABP-poly(A) binding inhibition. inhibition, % at 35 µM. PABP-poly(A) RNA binding, fluorescence polarization. hit rate 1% among 290,000. P11940. AID 2014;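 further: calls also rest on retests at 20 µM and on dose response follow-up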
Hits are given with their value; – = inactive; ? = inconclusive; · = no result given; + = active, no number; [ ] = another dose, or the depositor's remark. Unless noted, how the calls were made is not given here.

SMILES	MLLE-PAM2 inh	eIF4E 4G PPI	PERK inhibitor	eIF4H inh	PABP polyA inh
Cc1cccc(OCC(=O)Nc2ccc3c(C)cc(=O)oc3c2)c1	–	–	–	78	14
O=c1c2ccccc2sn1-c1ccccc1	45.8	53.8	–	–	–
c1ccc(-c2ccccc2OCCN2CCOCC2)cc1	–	–	–	–	–
O=C(CSc1nnc(COc2ccccc2)n1Cc1ccco1)NCc1ccco1	–	–	–	50	39
C=CCSc1nc2ccccc2c(=O)[nH]1	–	–	3.0	–	–
O=C(O)CCNc1ccc(NCCC(=O)O)c2c1C(=O)c1ccccc1C2=O	–	·	·	?	?
COc1ccccc1CCC(=O)Nc1ccc(S(=O)(=O)Nc2cc(C)nc(C)n2)cc1	–	·	·	·	·
O=C(Cc1ccc([N+](=O)[O-])cc1)c1c(O)cc(O)cc1O	–	–	–	–	–
O=c1c2ccccc2nc2n1CC/C2=C\N1CCN(c2ccc([N+](=O)[O-])cc2)CC1	–	·	·	·	·
COc1ccc(-n2c(SCC3CNC(=O)O3)nnc2-c2ccc(Cl)cc2)cc1 (stereo not drawn)	–	–	–	–	–
COc1ccc(CCNc2nc(C)nc3c2oc2ccccc23)cc1OC	–	–	–	–	–
c1ccc2nc3[nH]cnc3nc2c1	49	–	–	–	–
Cc1ccc(C(=O)N2CCn3c(C)ccc3C2C)cc1 (stereo not drawn)	–	–	–	64.5	+
Cc1c(NC(=O)CSCc2ccc(Br)cc2)c(=O)n(-c2ccccc2)n1C	–	–	–	+	75
COc1ccc2nc(C(F)(F)Cl)c(C#N)c(N)c2c1	–	–	–	–	–
C/C(CC(=O)Nc1cc(C)ccn1)=N\NC(=O)c1ccc(C)cc1	–	–	–	–	–
CCNc1ccc(Br)cc(C(=O)/C=C/c2ccc(Cl)cc2)c1=O	–	–	–	–	–
COc1ccc(Cn2c(O)c(C=Nc3ccc(O)cc3)c3ccccc3c2=O)cc1	–	–	–	?	–
CCc1ccc(NC(=O)NCCN2CCCCC2)cc1	–	·	·	–	–
CCN(CC)CCCNc1ncnc2ccccc12	–	–	–	–	57.2
CCCCN(C(=O)c1cccc(S(=O)(=O)N2CCOCC2)c1)c1c(N)n(CCC)c(=O)[nH]c1=O	–	–	–	–	52
CCn1c(C2CC(=O)N(Cc3ccccc3)C2)nc2ccccc21 (stereo not drawn)	–	52[fluorescence artefact?]	–	–	–
N#CC1=C(N)OC2=C(CC/C2=C\c2ccccc2)C1c1ccccc1 (stereo not drawn)	–	–	–	?	?
Cc1ccc(S(=O)(=O)NN=C2CCN(Cc3ccccc3)CC2)cc1	–	–	–	–	–
CN(C(=S)NC(=O)c1ccccc1)c1c(N)n(Cc2ccccc2)c(=O)[nH]c1=O	40.1	–	–	–	–
SMILES	MLLE-PAM2 inh	eIF4E 4G PPI	PERK inhibitor	eIF4H inh	PABP polyA inh
c1ccc(NC2=NCCCCS2)cc1	–	–	–	108	–
O=C1CCCC2=C1C(c1ccco1)Nc1ccc3ccccc3c12 (stereo not drawn)	–	–	–	80	84
c1ccc(Cc2nn3c(COc4ccccc4)nnc3s2)cc1	–	–	–	–	–
O=C(CSc1nnnn1C1CCCCC1)NCc1ccccc1	–	–	–	–	–
O=C(NC1CCCCC1)C(Cc1ccccc1)NS(=O)(=O)c1cccs1 (stereo not drawn)	–	–	–	–	–
COc1cc(/C=C/C(=O)Nc2nnc(C(C)(C)C)s2)cc(OC)c1OC	41.3	–	–	–	–
CC1=CC(=O)c2c(O)ccc(O)c2C1=O	·	63.0	–	112.1	111.1
COc1cccc(C2/C(=C(/O)c3ccc4c(c3)CC(C)O4)C(=O)C(=O)N2CCCn2ccnc2)c1 (stereo not drawn)	–	·	·	–	–
COc1ccc(Nc2ncnc3c2cnn3Cc2ccccc2)cc1OC	–	–	–	–	–
Oc1cc2c(cc1C(c1ccc(Br)cc1)N1CCCC1)OCO2 (stereo not drawn)	–	44	–	–	–
COc1ccc2nc(NC(=S)N(C)C)sc2c1	–	41[fluorescence artefact?]	–	–	–
COc1ccc(N(CC(=O)Nc2cccc(N(C)S(C)(=O)=O)c2)S(=O)(=O)c2ccccc2)cc1Cl	–	–	–	–	–
C[n+]1ccccc1/C=C1\Sc2ccccc2N1CCO	–	·	·	·	·
CCn1c2ccccc2c2cc(N)ccc21	–	–	–	72	56
CCNc1ccc(Br)cc(C(=O)/C=C/c2ccc3c(c2)OCO3)c1=O	–	–	–	78.5	38.3
O=C(NCc1ccc(F)cc1)c1c2c(nc3ccccc13)CCC2	–	36	–	71	–
CCNC(=O)c1sc(=S)n(-c2ccc(C)cc2)c1N	44	–	–	–	–
O=C(Oc1ccc2c(c1)OCO2)c1cc2c(s1)CCC2	–	–	–	98.5	55.2
Cc1ccc2cc(C#N)c(N3CCCN(C(=O)C4CCCO4)CC3)nc2c1C (stereo not drawn)	–	–	–	93.8	106.8
Cn1nnc2c(C(N)=O)ncn2c1=O	39.3	–	–	–	–
CS(=O)(=O)N1CCN(C(=S)NCc2ccc(Cl)cc2)CC1	–	–	–	82.4	4.3
O=C(/C=C/c1ccc([N+](=O)[O-])cc1)/C=C/c1ccco1	–	·	·	60.8	49.9
O=c1c2ccccc2sn1-c1nccs1	–	68.2	–	–	?
Cc1nn(C)c2c(=O)c(=O)c2n(C)[nH]1	–	–	–	–	–
Clc1ccc(N=c2ssnc2Cl)nc1	–	–	–	–	–
SMILES	MLLE-PAM2 inh	eIF4E 4G PPI	PERK inhibitor	eIF4H inh	PABP polyA inh
O=S(=O)(NCC(c1ccc2c(c1)OCO2)N1CCOCC1)c1ccc(Br)cc1 (stereo not drawn)	–	·	·	·	·
COc1ccc(Nc2nc(-c3c[nH]c4ccccc34)cs2)cc1	–	–	–	–	–
O=[N+]([O-])c1cn(Cc2ccc(Cl)cc2)cn1	–	–	–	–	–
C=CCSc1nnc(NC(=O)c2cn(CC)c3nc(C)ccc3c2=O)s1	–	–	–	–	53
COc1ccc(/C=C/C(=O)NC(=S)Nc2ccc(S(=O)(=O)Nc3cc(OC)ncn3)cc2)cc1	–	–	–	–	–
O=C(O)C1Nc2c(C(=O)N3CCOCC3)cccc2C2C=CCC12 (stereo not drawn)	–	–	–	98.6	49.6
O=C(O)c1ccc(-n2cccc2/C=C2/NC(=O)N(c3ccccc3)C2=O)cc1	–	–	–	96.6	83.9
COCCNC(=O)C(=O)NCCN1CCOCC1	–	–	–	–	–
OCCN1CCN(C(c2cccs2)c2ccc3cccnc3c2O)CC1 (stereo not drawn)	·	45.7[fluorescence artefact?]	–	–	–
O=C(Nc1nncs1)c1ccc2c(c1)OCO2	–	·	·	–	–
Cc1cc(NC(=O)C(C)Oc2ccc(C(C)(C)C)cc2)no1 (stereo not drawn)	–	·	·	–	–
O=c1[nH]c2cc3c(cc2cc1C(c1nnnn1Cc1ccccc1)N1CCCCCC1)OCCO3 (stereo not drawn)	–	–	–	–	124
